Experimental data published in PubChem BioAssay (NCI).
Several values for one entry are separate records, joined by “and”; a condition that tells them apart may be missing. Equal values may be shown once. This is part of a sample that, as a whole, favours compounds with a hit. Of some 83,000 tested, about 20% had one in any assay.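 96-well plates, one dose, 48 hours. Percent growth reported; active if below 10.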 Activity calls are given as the source filed them.

How the values were obtained:
Assay in all cases: NCI-60 one-dose screen, 48 h (100 = growth as untreated, 0 = no growth, -100 = all killed)
Conditions in all cases: 10 µM unless noted
[1] = tested on: HCT-15 colon
[2] = tested on: HT29 colon
[3] = tested on: SNB-75 CNS
[4] = tested on: SNB-19 CNS
[5] = tested on: U251 CNS
[6] = tested on: PC-3 prostate
[7] = tested on: SK-MEL-5 melanoma
[8] = tested on: UACC-62 melanoma
[9] = tested on: LOX IMVI melanoma
[10] = tested on: SK-MEL-28 melanoma

SMILES	growth [1]	growth [2]	growth [3]	growth [4]	growth [5]	growth [6]	growth [7]	growth [8]	growth [9]	growth [10]
CCOc1ccc(Nc2c3ccccc3nc3ccccc23)cc1	91.1% (inactive) and 17.4% (inactive) and 22% (inactive)	98% (inactive) and 4.3% (active) and 10.5% (inactive)	77.1% (inactive) and 38.2% (inactive) and 21.5% (inactive)	91.1% (inactive) and 44.3% (inactive) and 35.2% (inactive)	86% (inactive) and 21.4% (inactive) and 28.1% (inactive)	90.6% (inactive) and 25.6% (inactive) and 39.5% (inactive)	80.6% (inactive) and -65.9% (active) and 0.799% (active)	84.8% (inactive) and 18.9% (inactive) and 31.8% (inactive)	94.5% (inactive) and 3.66% (active) and 11.5% (inactive)	106% (inactive) and 46.8% (inactive) and 66.1% (inactive)
O=[N+]([O-])c1ccccc1/C=N\Nc1ccccc1	42.5% (inactive) and 60.2% (inactive)	102% (inactive) and 111% (inactive)	71.4% (inactive) and 96% (inactive)	96.2% (inactive) and 102% (inactive)	84.7% (inactive) and 90% (inactive)	63% (inactive) and 56.5% (inactive)	90.3% (inactive) and 88.6% (inactive)	18.7% (inactive) and 19.9% (inactive)	71.7% (inactive) and 53.4% (inactive)	115% (inactive) and 117% (inactive)
CCN(CC)CCc1nc(-c2ccccc2)no1	78.8% (inactive) and 111% (inactive)	64.3% (inactive) and 93.3% (inactive)	82.1% (inactive) and 72.2% (inactive)	89.7% (inactive) and 94.2% (inactive)	52.7% (inactive) and 99.4% (inactive)	81.3% (inactive) and 96.7% (inactive)	84.6% (inactive) and 116% (inactive)	77% (inactive) and 95.9% (inactive)	63.9% (inactive) and 94.6% (inactive)	89.5% (inactive) and 106% (inactive)
OC(COc1cccc2ccccc12)CN1CCN(c2ccc(Cl)cc2)CC1 (stereo not given)	87.4% (inactive) and 101% (inactive)	82.9% (inactive) and 88.9% (inactive)	73.7% (inactive) and 88% (inactive)	87.6% (inactive) and 90.2% (inactive)	69.9% (inactive) and 108% (inactive)	88.4% (inactive)	87.6% (inactive) and 102% (inactive)	98% (inactive) and 85% (inactive)	86.3% (inactive) and 82.2% (inactive)	107% (inactive) and 114% (inactive)
COc1ccc2ccccc2c1/C=N/N1CCCCC1	99.4% (inactive)	101% (inactive)	87.6% (inactive)	88.1% (inactive)	97.8% (inactive)	95.9% (inactive)	98.3% (inactive)	89.1% (inactive)	93% (inactive)	96.5% (inactive)
O=C(CCl)c1ccc2c(c1)Nc1ccccc1S2	85.1% (inactive) and 21.2% (inactive)	101% (inactive) and 95.6% (inactive)	88.6% (inactive) and 102% (inactive)	99.7% (inactive) and 98% (inactive)	98% (inactive) and 92% (inactive)	92.8% (inactive) and 104% (inactive)	94.1% (inactive) and 99.5% (inactive)	87.5% (inactive)	79.1% (inactive) and 48.2% (inactive)	106% (inactive) and 115% (inactive)
OCCN1CCN(CCCN2c3ccccc3Sc3ccc(Cl)cc32)CC1	49.6% (inactive) and 80.8% (inactive)	1.64% (active) and 18.2% (inactive)	59.8% (inactive) and 45.6% (inactive)	75.6% (inactive) and 100% (inactive)	58.2% (inactive) and 73.1% (inactive)	47.7% (inactive) and 67% (inactive)	50.4% (inactive)	-64.3% (active) and 23.5% (inactive)	29.4% (inactive) and 69.6% (inactive)	-33.9% (active) and 56.1% (inactive)
COC(=O)c1nc(N)nc(C(=O)OC)c1C(=O)c1ccc(OC)cc1	107% (inactive) and 42% (inactive)	113% (inactive) and 68.2% (inactive)	95.2% (inactive) and 76% (inactive)	98.1% (inactive) and 69.9% (inactive)	106% (inactive) and 49.6% (inactive)	99% (inactive) and 46% (inactive)	104% (inactive) and 57.4% (inactive)	102% (inactive) and 35% (inactive)	97.7% (inactive) and 52.8% (inactive)	116% (inactive) and 69% (inactive)
O=[N+]([O-])c1ccc(/C=N\NC(=S)Nc2ccc(F)cc2)cc1	106% (inactive) and 96.6% (inactive)	93.9% (inactive) and 95.1% (inactive)	92.5% (inactive) and 97.9% (inactive)	103% (inactive) and 93.5% (inactive)	82.8% (inactive) and 83.4% (inactive)	101% (inactive) and 86% (inactive)	102% (inactive) and 101% (inactive)	104% (inactive) and 91% (inactive)	88.9% (inactive)	103% (inactive) and 104% (inactive)
